# Hits are enriched below; roughly 11% of the tested compounds scored in any of these assays.
# PNC inhibitor: blocks assembly of the perinucleolar compartment. AID 2417. PC3M PTB-GFP, PNC prevalence imaging, 16 h; active compounds read low. hit rate 3.1% among 140,000. activity change (PNC), negative = inhibition, % at 10 µM;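 active = readout at or below -70, meaning at least 70% loss of cells showing the perinucleolar compartment, a nuclear body marking cancer cells; inconclusive = readout between -30 and a set limit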;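 note: plate controls were DMSO wells for no effect and camptothecin positive control wells for full effect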
#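 Compounds are pinned in duplicate onto adhered PC3M cells stably expressing GFP-tagged PTB and incubated 16 h at 37 C. Cells are then fixed, nuclei stained with Hoechst, and PNC-positive cells counted.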
# HPGD inh: inhibitors of human 15-hydroxyprostaglandin dehydrogenase (HPGD); purified HPGD, NADH fluorescence kinetic, PGE2 substrate; AID 894; hit rate 4.3% among 150,000; Potency, µM, without a hit: top-dose activity change, negative = inhibition, usual class: inhibitors; note: potency is the fitted concentration of half-maximal effect
# Target sequence (P15428 whole entry, looked up): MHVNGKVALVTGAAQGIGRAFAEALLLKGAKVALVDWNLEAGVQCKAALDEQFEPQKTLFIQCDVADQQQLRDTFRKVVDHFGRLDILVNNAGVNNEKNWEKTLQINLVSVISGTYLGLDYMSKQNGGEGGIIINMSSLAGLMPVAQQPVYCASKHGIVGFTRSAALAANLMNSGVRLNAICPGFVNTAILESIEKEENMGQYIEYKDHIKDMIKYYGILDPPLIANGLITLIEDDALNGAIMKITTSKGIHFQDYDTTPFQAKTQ
#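 20 nM HPGD preincubated 15 min at room temperature with compound in 50 mM Tris-HCl pH 8, 0.01% Tween 20. Started with 1 mM NAD+ and 30 uM prostaglandin E2; NADH fluorescence (360/450 nm) read 5 times over 30-s intervals, last minus first.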
# ALDH1A1 block: inhibitors of human aldehyde dehydrogenase 1A1; Purified ALDH1A1, NADH fluorescence, propionaldehyde substrate; AID 1030; Potency, µM (doses to about 75.3 µM), for the others: top-dose activity, negative = inhibition, actives largely listed as inhibitors; hit rate 7.3% among 220,000;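 note: potency is the fitted concentration of half-maximal effect; plate controls were no enzyme wells and a reference inhibitor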
# Numbers without * were called inactive; ? = inconclusive; nt = no result given; [ ] = remark or other dose. Unless noted, calls come from the whole dose curve; as a rule, active = well fitted inhibition curve with a large enough effect (not every such curve was filed as active); inconclusive = small, poorly fitted or top-dose-only effect, or another doubt; inactive = no such curve, though single readings can be large or run the other way. Unless noted, % is set by controls: 0 for no effect and ±100 for the full control effect.
SMILES,PNC inhibitor,HPGD inh,ALDH1A1 block
C=CCNc1nc(N)c(C(=C(C#N)C#N)c2ccc(Br)cc2)s1,-6.9,?,?
CCCN(CCC)C1=N/C(=C\c2ccco2)C(=O)N1c1ccccc1,16.8,?,14.1µM*
O=C(c1ccc(Br)s1)N1CCN(c2ncccn2)CC1,?,-6.6%,-0.4%
C=C[C@@H](C1=CC(=O)C(OC)=C(OC)C1=O)c1ccccc1,nt,20µM*,-10.1%
COc1cccc(S(=O)(=O)NCc2ccc(C(=O)NCC3CCCO3)cc2)c1 (stereo not drawn),-16.0,15.8µM*,14.1µM*
COc1ccc(CC(=O)Nc2cc(C)on2)cc1OC,?,-6.0%,1.6%
O=c1c2c3nc4ccccc4nc3n(/N=C/c3ccco3)c2ncn1CCC1=CCCCC1,?,-15.7%,25.1µM*
Cc1noc(C)c1COC(=O)c1cc(F)c(F)cc1Cl,-16.2,-9.8%,2.6%
O=C1c2ccccc2S(=O)(=O)N1Cc1nnc(-c2ccccc2Br)o1,-28.3,-16.8%,?
O=C(CSc1nc(-c2ccc(F)cc2)cs1)N1CCc2ccccc21,-9.9,nt,8.1%
COc1ccc(OCCC(=O)Nc2nccs2)cc1,nt,nt,5.8%
O=C(CSc1nc2[nH]ncc2c(=O)n1-c1ccc(Cl)c(Cl)c1)NCc1ccccc1Cl,nt,nt,-1.0%
CCN(CC)COC(=S)S,nt,3.16µM*,2.82µM*
O=c1c2ccccc2oc2nc(-c3ccco3)n(CCc3ccccc3)c(=O)c12,-100.0*,2.7%,3.0%
CCN=C1NN=C(c2ccc(C)cc2)CS1,32.2,28.2µM*,25.1µM*
COc1ccccc1OCCC(=O)OCC(=O)Nc1cc(S(=O)(=O)N2CCOCC2)ccc1Cl,nt,nt,6.31µM*
COc1cc2cc(C(c3nnnn3C(C)(C)C)N3CCc4ccccc43)c(=O)[nH]c2cc1OC (stereo not drawn),-3.4,-10.3%,-11.0%
O=C(COC(=O)C1CCN(S(=O)(=O)c2cccs2)CC1)c1cc2ccccc2o1,?,?,15.8µM*
CC1CN(c2nc3c(c(=O)n(C)c(=O)n3C)n2Cc2c(F)cccc2Cl)CC(C)O1 (stereo not drawn),55.2,-9.9%,5.7%
CN(C)/C=C1\C(=O)N(c2ccc([N+](=O)[O-])cc2)N=C1c1ccccc1,1.2,-13.2%,25.1µM*
Cc1cc(N)c2ccccc2[n+]1CCCCCCCCCCCCCC[n+]1c(C)cc(N)c2ccccc21,nt,17.2%,?
CCOC(=O)CNC(=O)c1cn(CC)c(=O)c2cc(OC)c(OC)cc12,30.4,-14.2%,-15.1%
CN(C)/C=C/C1=CC(=O)CC(C)(C)C1,nt,nt,8.91µM*
COc1cc(C(=S)N2CCCCC2)ccc1O,-1.4,-15.7%,?
COc1ccc(NC(=O)c2c(C(F)(F)F)nn(C)c2SCc2ccccc2)cc1,22.1,-12.5%,8.91µM*
SMILES,PNC inhibitor,HPGD inh,ALDH1A1 block
CN1C(=O)C(C(=O)NC(C)(C)C)C2c3ccccc3OC13CCCCC23 (stereo not drawn),?,nt,6.5%
Cc1c(C)n(C(=O)CN2CCN(c3ccccc3)CC2)c2ccccc12,?,-19.6%,?
O=C(CSc1nncs1)Nc1ccc2c(c1)OCO2,nt,nt,2.3%
O=C(COC(=O)CCc1nc2ccccc2s1)NCc1ccco1,nt,nt,2.6%
O=C(O)CCn1cc(/C=N/O)c(-c2cccc([N+](=O)[O-])c2)n1,nt,nt,0.3%
Cc1cc(C)cc(NC(=S)NCc2cccn2C)c1,-1.0,-27.4%,-3.6%
COc1ccc(C(=O)NC(=O)Nc2cc(C)ccn2)cc1,?,nt,12.6µM*
CCCCC/C=C\C/C=C\C/C=C\C=C\C(=O)CCCC(=O)O,nt,-5.0%,4.4%
O[C@H](CNc1ccccn1)c1ccccc1,nt,-6.2%,-6.2%[13.5 µM]
CCCC(=O)Nc1ccc(-c2cnc(-c3ccc(NC(=O)CCC)cc3)nc2)cc1,31.8,nt,7.3%
CC(=O)N1CCN(c2ccc(S(C)(=O)=O)cc2[N+](=O)[O-])CC1,nt,nt,5.1%
O=c1[nH]c2ccsc2c(=O)n1-c1ccc(F)c(Cl)c1,-14.4,-10.4%,3.7%
Cc1cccc(NC(=O)c2ccc(C3SCC(=O)N3CCc3ccccc3)cc2)c1 (stereo not drawn),31.7,?,?

# High-throughput results (PubChem)
